Several values for one entry are separate records, joined by “and”; a condition that tells them apart may be missing. Equal values may be shown once. Compounds without any hit were thinned out: in the full panel of roughly 79,000, 15% have a hit. Values without a mark were called inactive. Activity calls are given as the source filed them. Cut-off read from the data, not from the text of the source: active = growth inhibition above about 70%; inactive = the rest.
Experiment: NCI Yeast Anticancer Drug Screen. Data for the mlh1 rad18 strain (AID 175)
Conditions: S. cerevisiae mlh1 rad18 strain growth inhibition; at 50.0 µM (retest, dose inferred, filed as 5.0); hits give high values
Outline: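 Yeast w/ defined DNA-repair lesions; compound exposure; growth vs vehicle controls → % inhibition.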

SMILES | growth inhibition
O=C1C=CC(=O)N1c1cccc([N+](=O)[O-])c1 | 99% (active)
CC(=O)O/C=C1\c2ccccc2CCC1c1ccc2ccccc2c1 (stereo not drawn) | 9%
CCOc1ccccc1NC1=C(Cl)C(=O)c2ccccc2C1=O | 97% (active)
CCc1cccc(C)c1N1C(=O)C(=O)C(c2nc3ccccc3o2)/C(=N\NS(=O)(=O)c2ccc(C)cc2)C1=O (stereo not drawn) | 15%
O=C(CC(=O)c1ccccc1)CC(=O)c1cccc(Cl)c1 | 93% (active)
CC(O)c1c2ccccc2cc2ccccc12 (stereo not drawn) | 85% (active)
CCCCCCCCCCCCCCCCC#N | -5%
O=C1/C(=C/c2cccc(Br)c2)CCc2ccccc21 | 64%
CC1(C)c2ccccc2Cc2cc3ccccc3nc21 | 98% (active)
CN(C)Cc1ccc2[nH]c3c(c2c1)CCCC3 | 93% (active)
C=C1C(=O)O[C@@H]2C[C@@]3(C)CCC[C@H](C)C3=C[C@H]12 | 96% (active)
O=C1C=CC(=O)c2c1cc1ccccc1c2O | 97% (active)
Cc1c(CNc2ccc(Cl)c(Cl)c2Cl)cnc2nc(N)nc(N)c12 | 56%
O=C(O)C1(Cc2ccc3c(c2)CCC3)Cc2cc3c(cc2C1)CCC3 | 14%
O=C(c1ccc(O)c(Br)c1)c1cc(Br)ccc1O | 98% (active)
Oc1cc(F)cc2cccnc12 | 99% (active)
C/C(=N\OC(=O)c1ccccc1)[N+](=O)[O-] | 98% (active)
O=C(c1ccccc1)C(Br)CCCC(Br)C(=O)c1ccccc1 (stereo not drawn) | 60%

Same assay, conditions: S. cerevisiae mlh1 rad18 strain growth inhibition; at 50.0 µM; hits give high values

SMILES | growth inhibition
COc1cc(C(c2cc3c(cc2O)OCO3)N2CCN(C(c3cc(OC)c(OC)c(OC)c3)c3cc4c(cc3O)OCO4)CC2)cc(OC)c1OC (stereo not drawn) | 64.1%
Cc1cc(N)c(C)c2c1[nH]c1ccc(Br)cc12 | 38.5%
COc1ccc(C2c3cc4c(cc3OC(O)(CO)C2C(=O)O)OCO4)cc1 (stereo not drawn) (tested in a mixture with another compound) | 81.8% (active)
CC(=O)OC1COC(SC(=N)N)C(OC(C)=O)C1OC(C)=O (stereo not drawn) | 22.6% and 29.1% and 4.55%
CCCCCC(/C=N/Nc1nc(C)cc(=O)[nH]1)=C\c1ccccc1 | 70.5% (active)
NCC(=O)NC(CO)C(=O)O (stereo not drawn) | -3.35% and -12.8% and -9.4%
O=C1/C(=C/c2ccc([N+](=O)[O-])cc2)CNC/C1=C\c1ccc([N+](=O)[O-])cc1 | 75.7% (active)
CC(c1ccc2cccc(F)c2c1)c1ccccc1C(=O)O (stereo not drawn) | 98.2% (active)
OC(c1ccccc1)C(O)c1ccccc1 (stereo not drawn) | 20.1% and 11.9% and 2.4%
CN(NC(=O)CC(=O)NN(C)C(=S)c1ccccc1)C(=S)c1ccccc1 | 84.2% (active)
O=c1nc(N2CCCC2)nc(N2CCCC2)s1 | 7.45%
CC(=O)SC1C(=O)N(C)C(SC(C)=O)C(=O)N1C (stereo not drawn) | 96.5% (active)
CCN(CC)CC(O)c1ccnc2c(O)cccc12 (stereo not drawn) | 51.9%
Nc1ccc(S(=O)(=O)O)c2ccccc12 | -12.8% and -40% and 8.1%
CC1=NN(c2ccccc2)C(=O)C1N=Nc1cc(Cl)cc(S(=O)(=O)O)c1O (stereo not drawn) | 42.5%
O=C(O)CC(NC(=O)CP(=O)(O)O)C(=O)O.[NH-]C1CCCCC1[NH-].[Pt+2] (stereo not drawn) | -23.1%
COc1ccc(-c2nc3c(C(=O)NCCN(C)C)cccc3c3ccccc23)cc1 | 89.5% (active)
C[C@]12CCC(=O)C=C1CC[C@@H]1[C@@H]2[C@@H](O)C[C@@]2(C)[C@H]1CC[C@]2(O)C(=O)COC(=O)CCC1CCCC1 | 84.3% (active)
O=C1C=CC(=O)N1c1cccc([N+](=O)[O-])c1 | 99.5% (active)
CC(=O)O/C=C1\c2ccccc2CCC1c1ccc2ccccc2c1 (stereo not drawn) | -0.15%

SMILES | growth inhibition
COC1OC2COC(c3ccccc3)OC2C(O)C1O (stereo not drawn) | -3.15% and -3.95% and 9.8%
CCOc1ccccc1NC1=C(Cl)C(=O)c2ccccc2C1=O | 96.1% (active)
CCc1cccc(C)c1N1C(=O)C(=O)C(c2nc3ccccc3o2)/C(=N\NS(=O)(=O)c2ccc(C)cc2)C1=O (stereo not drawn) | 0.25%
O=C(CC(=O)c1ccccc1)CC(=O)c1cccc(Cl)c1 | 85.2% (active)
CC(O)c1c2ccccc2cc2ccccc12 (stereo not drawn) | 78.8% (active)
CCCCCCCCCCCCCCCCC#N | 24.1%
CSc1ccccc1C(=O)O | -7.45% and -1.95% and -8.9%
O=C1/C(=C/c2cccc(Br)c2)CCc2ccccc21 | 65.8%
CC1(C)c2ccccc2Cc2cc3ccccc3nc21 | 83.2% (active)
Cc1ccc(S(=O)(=O)OCC(O)C(O)COS(=O)(=O)c2ccc(C)cc2)cc1 (stereo not drawn) | 26.1% and -1.9% and -2.9%
CN(C)Cc1ccc2[nH]c3c(c2c1)CCCC3 | 65.1%
C=C1C(=O)O[C@@H]2C[C@@]3(C)CCC[C@H](C)C3=C[C@H]12 | 68.5%
O=C1C=CC(=O)c2c1cc1ccccc1c2O | 30.6%
Cc1c(CNc2ccc(Cl)c(Cl)c2Cl)cnc2nc(N)nc(N)c12 | -36.1%
O=C(O)C1(Cc2ccc3c(c2)CCC3)Cc2cc3c(cc2C1)CCC3 | 80.1% (active)
O=C(c1ccc(O)c(Br)c1)c1cc(Br)ccc1O | 95.9% (active)
Oc1cc(F)cc2cccnc12 | 91.3% (active)
OCC(O)C(O)C(O)C(O)CNCC(O)C(O)C(O)C(O)CO (stereo not drawn) | 17.4% and 21% and 20.8%
C/C(=N\OC(=O)c1ccccc1)[N+](=O)[O-] | 65.4%
O=C(c1ccccc1)C(Br)CCCC(Br)C(=O)c1ccccc1 (stereo not drawn) | 95.5% (active)

From PubChem BioAssay (NCI)
